Experimental data reported in PubChem BioAssay (Tox21).
Inconclusive results are not listed. Active and inactive are the calls of the source. Unless noted, calls follow the shape of the dose curve; as a rule, active = well fitted curve in the direction sought with a large enough effect in the repeat runs; inconclusive = weak or mixed curves; inactive = no such curve, though single readings can be large; an effect the other way counts as inactive or inconclusive.

Tests used:
[1] = target: Retinoic acid receptor RXR-alpha (Homo sapiens) (UniProt P19793); assay: qHTS assay to identify small molecule agonists of the RXR signaling pathway (AID 1159527; calls by dose curve; also: nearly all actives have a fitted effect of over 35% in size)
Retinoic acid receptor RXR-alpha (Homo sapiens), sequence (P19793 whole entry, looked up): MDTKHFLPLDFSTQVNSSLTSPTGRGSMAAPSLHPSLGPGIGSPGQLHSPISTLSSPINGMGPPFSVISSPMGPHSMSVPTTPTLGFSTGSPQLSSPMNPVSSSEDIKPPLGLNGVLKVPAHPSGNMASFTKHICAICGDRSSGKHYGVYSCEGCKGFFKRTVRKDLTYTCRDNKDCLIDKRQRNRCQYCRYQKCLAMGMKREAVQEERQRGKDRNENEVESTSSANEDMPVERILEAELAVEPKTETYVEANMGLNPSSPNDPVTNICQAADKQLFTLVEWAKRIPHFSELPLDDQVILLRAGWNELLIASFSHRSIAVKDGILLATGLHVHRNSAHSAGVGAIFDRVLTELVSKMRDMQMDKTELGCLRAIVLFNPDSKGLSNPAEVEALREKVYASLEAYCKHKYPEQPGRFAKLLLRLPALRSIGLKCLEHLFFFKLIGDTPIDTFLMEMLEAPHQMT
Outline: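 Agonist-mode beta-lactamase reporter assay: HEK 293T RXR-alpha-UAS-bla cells treated 16 hr at 37 C with compounds, 9-cis retinoic acid as positive control. LiveBLAzer FRET substrate, 405 nm excitation, 460/530 nm emission.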

[2] = qHTS assay to identify small molecule agonists of the RXR signaling pathway - cell viability counter screen (AID 1159529); also: series mostly up to about 77 µM; nearly all actives have a fitted effect of over 50% in size
Outline: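 CellTiter-Glo luminescence gave viability in the wells also read for beta-lactamase. Cells (RXR-alpha-UAS-bla HEK 293T, 2% charcoal-stripped FBS medium) had 5 hr plating, then 16 hr compound exposure at 37 C; tetraoctyl ammonium bromide served as positive control.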

[3] = qHTS assay to identify small molecule antagonists of the retinoid acid receptor (RAR) signaling pathway - cell viability counter screen (AID 1159551); also: nearly all actives have a fitted effect of over 35% in size
Outline: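 Following overnight attachment, C3RL4 reporter cells received DMSO-dissolved compounds and then retinol (1 uM final). Six hours later at 37 C, ATP content was measured by CellTiter-Glo luminescence.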

[4] = qHTS assay to identify small molecule antagonists of the retinoic acid receptor (RAR) signaling pathway (AID 1159552; also: nearly all actives have a fitted effect of over 50% in size)
Outline: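 Luminescent RARE reporter read-out in C3RL4 cells: 6 hr co-treatment at 37 C of test compounds with retinol at 1 uM final. Cells plated overnight beforehand; luciferase reagent incubated 30 min at room temperature before reading.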

[5] = qHTS assay to identify small molecule agonists of the retinoic acid receptor (RAR) signaling pathway (AID 1159553)
Outline: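 Cell line C3RL4, RARE luciferase reporter. Treatment: compounds in DMSO, 6 hr, 37 C, 5% CO2, after overnight plating. Detection: luminescence, 30 min RT after reagent.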

[6] = target: Luciferin 4-monooxygenase (Photinus pyralis) (UniProt P08659); assay: qHTS assay to identify small molecule inhibitors of firefly luciferase (AID 1224835); also: series mostly up to about 120 µM; nearly all actives have a fitted effect of over 25% in size
Luciferin 4-monooxygenase (Photinus pyralis), sequence (P08659 whole entry, looked up): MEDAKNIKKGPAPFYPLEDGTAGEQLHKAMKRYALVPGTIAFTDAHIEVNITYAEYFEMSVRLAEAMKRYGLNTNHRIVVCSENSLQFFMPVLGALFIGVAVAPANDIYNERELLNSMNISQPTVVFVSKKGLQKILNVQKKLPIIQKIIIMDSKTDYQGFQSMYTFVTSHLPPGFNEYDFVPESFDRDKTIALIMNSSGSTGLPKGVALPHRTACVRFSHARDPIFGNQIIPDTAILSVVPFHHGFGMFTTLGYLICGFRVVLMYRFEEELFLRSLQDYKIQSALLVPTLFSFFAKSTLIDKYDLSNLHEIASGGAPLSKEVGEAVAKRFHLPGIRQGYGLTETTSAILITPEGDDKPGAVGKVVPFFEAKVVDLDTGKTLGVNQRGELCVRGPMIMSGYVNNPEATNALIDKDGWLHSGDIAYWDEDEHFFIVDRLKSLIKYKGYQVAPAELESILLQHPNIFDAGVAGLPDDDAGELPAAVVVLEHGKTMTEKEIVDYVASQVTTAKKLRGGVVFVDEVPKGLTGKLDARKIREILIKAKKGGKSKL
Outline: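 Quantitative HTS format; KM concentrations of both substrates. Purified P. pyralis FLuc activity quantified from luminescence images.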

[7] = qHTS assay to identify small molecule agonists of the constitutive androstane receptor (CAR) signaling pathway - cell viability counter screen (AID 1224836); also: series mostly up to about 92 µM; nearly all actives have a fitted effect of over 45% in size
Outline: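 Cell viability multiplexed with the CAR agonist screen: CellTiter-Fluor fluorescence after 23 hr at 37 C. HepG2-CYP2B6-hCAR cells got compounds at 15 concentrations with PK11195 at 0.75 uM final.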

[8] = qHTS assay to identify small molecule antagonists of the constitutive androstane receptor (CAR) signaling pathway - cell viability counter screen (AID 1224837); also: series mostly up to about 92 µM; nearly all actives have a fitted effect of over 45% in size
Outline: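 Fluorescence from CellTiter-Fluor served as the viability signal. Human hepatoma HepG2 cells stably bearing hCAR and CYP2B6-2.2kb received compound plus CITCO (50 nM final) for 23 hr.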

[9] = target: Nuclear receptor subfamily 1 group I member 3 (Homo sapiens) (UniProt Q14994); assay: qHTS assay to identify small molecule antagonists of the constitutive androstane receptor (CAR) signaling pathway (AID 1224838);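 also: HepG2 cells stably expressing hCAR with CYP2B6 luciferase reporter stimulated by CITCO; nearly all actives have a fitted effect of over 40% in size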; also: potency is read from the fitted curve at half-maximal effect
Nuclear receptor subfamily 1 group I member 3 (Homo sapiens), sequence (Q14994 whole entry, looked up): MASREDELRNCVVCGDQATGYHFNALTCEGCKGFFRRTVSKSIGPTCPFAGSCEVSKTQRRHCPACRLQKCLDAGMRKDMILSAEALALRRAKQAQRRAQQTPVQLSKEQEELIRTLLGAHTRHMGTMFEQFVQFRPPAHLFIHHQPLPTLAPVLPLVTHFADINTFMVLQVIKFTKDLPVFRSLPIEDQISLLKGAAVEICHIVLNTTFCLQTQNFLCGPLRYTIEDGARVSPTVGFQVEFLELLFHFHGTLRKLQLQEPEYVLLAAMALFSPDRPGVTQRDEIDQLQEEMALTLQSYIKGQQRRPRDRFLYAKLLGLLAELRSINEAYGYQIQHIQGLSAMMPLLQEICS
Outline: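 Quantitative HTS in double-stable HepG2-CYP2B6-hCAR cells. After 4 h plating, cells get compound (15 concentrations) and CITCO at 50 nM final, incubate 24 h at 37 C, then ONE-Glo luminescence is read.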

[10] = target: Nuclear receptor subfamily 1 group I member 3 (Homo sapiens) (UniProt Q14994); assay: qHTS assay to identify small molecule agonists of the constitutive androstane receptor (CAR) signaling pathway (AID 1224839);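 also: HepG2 cells stably carrying human CAR and a CYP2B6 luciferase reporter; series mostly up to about 92 µM; nearly all actives have a fitted effect of over 15% in size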
Outline: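 Luminescent ONE-Glo read-out after 24 hr, 37 C exposure of double-stable HepG2-CYP2B6-hCAR reporter cells to a 15-point compound series, in the presence of 0.75 uM PK11195 (final).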

[11] = qHTS assay to identify small molecule antagonists of the estrogen related receptor signaling pathway with the pleiotropic PPARgamma coactivator (PGC) from Tox21 10K library - cell viability counter screen (AID 1224840; active = well fitted cell-killing curve with a large enough effect in the repeat runs, not every such curve was filed as active; also: nearly all actives have a fitted effect of over 40% in size)
Outline: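 Compounds in DMSO, alongside positive and negative controls, were pinned onto PGC/ERR cells (2,000 per well). Exposure lasted 17.5 hours at 37 C, followed by a 30-minute CellTiter-Fluor incubation and fluorescence reading.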

[12] = target: Thyrotropin receptor (Homo sapiens) (UniProt P16473); assay: qHTS assay to identify small molecule agonists of the thyroid stimulating hormone receptor (TSHR) signaling pathway (AID 1224843; calls by dose curve; also: nearly all actives have a fitted effect of over 45% in size)
Thyrotropin receptor (Homo sapiens), sequence (P16473 whole entry, looked up): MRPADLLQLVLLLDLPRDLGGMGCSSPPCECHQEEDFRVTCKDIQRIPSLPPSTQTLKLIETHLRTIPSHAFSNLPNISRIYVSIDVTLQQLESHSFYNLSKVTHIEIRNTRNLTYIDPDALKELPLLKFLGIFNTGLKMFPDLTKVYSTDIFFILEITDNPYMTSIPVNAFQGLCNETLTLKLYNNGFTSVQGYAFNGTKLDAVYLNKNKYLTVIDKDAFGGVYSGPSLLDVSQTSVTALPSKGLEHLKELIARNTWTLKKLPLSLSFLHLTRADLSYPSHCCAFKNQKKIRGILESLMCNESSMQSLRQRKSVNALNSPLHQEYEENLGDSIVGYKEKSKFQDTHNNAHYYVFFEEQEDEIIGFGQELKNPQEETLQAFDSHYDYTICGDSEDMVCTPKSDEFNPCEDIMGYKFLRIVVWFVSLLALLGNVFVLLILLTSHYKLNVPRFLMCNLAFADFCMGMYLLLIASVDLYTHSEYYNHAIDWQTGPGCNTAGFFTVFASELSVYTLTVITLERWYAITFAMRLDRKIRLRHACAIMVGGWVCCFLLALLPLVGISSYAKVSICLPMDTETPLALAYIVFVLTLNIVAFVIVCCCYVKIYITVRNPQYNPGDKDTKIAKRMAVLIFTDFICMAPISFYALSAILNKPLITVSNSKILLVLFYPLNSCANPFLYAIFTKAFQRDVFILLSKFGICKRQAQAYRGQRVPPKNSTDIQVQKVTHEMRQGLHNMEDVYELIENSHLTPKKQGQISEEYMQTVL
Outline: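 Cell line HEK293 with TSHR; density 800/well. Exposure 30 min RT. Readout HTRF cAMP (cAMP-d2/anti-cAMP-cryptate), 1 h RT before reading.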

[13] = qHTS assay to identify small molecule agonists of the hypoxia (HIF-1) signaling pathway - cell viability counter screen (AID 1224844; calls by dose curve; also: nearly all actives have a fitted effect of over 50% in size)
Outline: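 Luminescent ATP content (CellTiter-Glo, 30 min, room temperature) served as the viability measure in HRE-bla ME-180 cells exposed to compounds for 17 hrs in low-serum medium (0.5% dialyzed FBS).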

[14] = qHTS assay to identify small molecule agonists of H2AX (AID 1224845; active = well fitted activation curve with a large enough effect in the signal ratio in the repeat runs, not every such curve was filed as active; the % refers to the signal ratio)
Outline: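 Wild-type CHO-K1 cells plated overnight, then exposed 3 hr at 37C to compounds at 15 concentrations (0.76% DMSO). Lysed, then HTRF anti-pH2AX(S139)-cryptate/anti-H2AX-d2 detection after 24 hr at room temperature; emissions 665 and 620 nm.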

[15] = qHTS assay to identify small molecule agonists of H2AX - cell viability counter screen (AID 1224847; calls by dose curve; also: top concentration of the series differs between compounds; nearly all actives have a fitted effect of over 30% in size)
Outline: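 Counter-screen for viability: CellTiter-Glo ATP luminescence read after 3 h compound treatment (15-point titration, 0.76% DMSO final) of CHO-K1 cells at 37C, with 30 min room-temperature reagent incubation.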

[16] = qHTS assay to identify small molecule agonists of the hypoxia (HIF-1) signaling pathway (AID 1224846; active = well fitted activation curve with a large enough effect in the signal ratio in the repeat runs, not every such curve was filed as active; the % refers to the signal ratio)
Outline: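 Measured by blue/green FRET after loading CCF4-AM: beta-lactamase expressed from a hypoxia response element in ME-180 cells. Test agents were delivered in DMSO and left 17 hrs; cells had been plated 5 hrs earlier in low-serum (0.5% dialyzed FBS) medium.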

[17] = qHTS assay to identify small molecule antagonists of the estrogen related receptor signaling pathway with the pleiotropic PPARgamma coactivator (PGC) from Tox21 10K library (AID 1224841; call rule not given here; also: series mostly up to about 92 µM; actives are mostly falling curves and most rising ones were filed inactive; nearly all actives have a fitted effect of over 50% in size)
Outline: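 Compound exposure ran 18 hours at 37 C in PGC/ERR cells (2,000/well) that had first rested 6 hours in a 37 C/5% CO2 incubator. Luciferase activity was then detected with One-Glo after a 30-minute room-temperature step.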

[18] = qHTS assay to identify small molecule antagonists of the estrogen related receptor (ERR) signaling pathway from Tox21 library (AID 1224848); also: nearly all actives have a fitted effect of over 50% in size
Outline: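 Screening used an ERR reporter line supplied by NTP, exposed for 18 h at 37 C to library compounds delivered in DMSO. Signal was luciferase luminescence developed with ONE-Glo at room temperature for 30 min.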

[19] = qHTS assay to identify small molecule agonists of the estrogen related receptor signaling pathway with the pleiotropic PPARgamma coactivator (PGC) from Tox21 10K library (AID 1224842); also: nearly all actives have a fitted effect of over 15% in size
Outline: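 PGC/ERR reporter cells (NTP line) were seeded 2,000 per well, rested 6 h at 37 C/5% CO2, then pin-dosed with compounds in DMSO for 18 h at 37 C; luciferase read by One-Glo luminescence after 30 min at room temperature.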

[20] = qHTS assay to identify small molecule antagonists of the estrogen related receptor (ERR) signaling pathway from Tox21 library - cell viability counter screen (AID 1224834); also: nearly all actives have a fitted effect of over 30% in size
Outline: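 Viability readout (CellTiter-Fluor fluorescence, 30 min at 37 C) multiplexed with the ERR assay; cells treated 17.5 h at 37 C with compounds delivered in DMSO.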
% is scaled to controls: 0 for no effect and ±100 for the full control effect.

CCn1cc(C(=O)O)c(=O)c2cnc(N3CCCC3)nc21
inactive: activation [1] 0.584% [at 6.98 µM] | activity change, negative = cytotoxicity [2] -1.74% [at 6.97 µM] | activity change, negative = cytotoxicity [3] 0.0795% [at 8.39 µM] | activity, negative = inhibition [4] 5.14% [at 8.39 µM] | activation [5] 1.53% [at 8.36 µM] | activity change, negative = inhibition [6] 2.85% [at 10.5 µM] | viability change, negative = cytotoxic [7] 6.12% [at 8.39 µM] | activity change, negative = cytotoxicity [8] 1.8% [at 8.39 µM] | activity, negative = inhibition [9] -3.92% [at 8.39 µM] | activation [10] -0.437% [at 8.39 µM] | viability change, negative = cytotoxic [11] 1.85% [at 8.39 µM] | activation [12] -1.79% [at 8.39 µM] | activity change, negative = cytotoxicity [13] 0.904% [at 6.97 µM] | activation (H2AX phosphorylation) [14] 0.23% [at 14 µM] | activity change, negative = cytotoxicity [15] -5.46% [at 14 µM]

CC(=O)O[Si](C)(OC(C)=O)OC(C)=O
inactive: Potency [1] | outcome [2] | outcome [3] | outcome [4] | Potency [5] | Potency [6] | outcome [7] | outcome [8] | Potency [9] | Potency [10] | outcome [11] | outcome [12] | outcome [13] | outcome [16] | outcome [15]

COc1cc2c(cc1OC)C(=O)C(CC1CCN(Cc3ccccc3)CC1)C2 (stereo unspecified)
inactive: Potency [1] | outcome [2] | outcome [3] | outcome [4] | Potency [5] | Potency [6] | outcome [7] | outcome [8] | Potency [10] | outcome [11] | outcome [17] | outcome [12] | outcome [13] | outcome [14] | outcome [16] | outcome [15] | Potency [18]

CCC(=O)CC
inactive: Potency [1] | outcome [2] | outcome [3] | outcome [4] | Potency [5] | Potency [6] | outcome [7] | outcome [8] | Potency [10] | outcome [11] | outcome [17] | outcome [19] | outcome [13] | outcome [14] | outcome [16] | outcome [15] | Potency [18]

c1ccc(-c2nn[nH]n2)cc1
inactive: Potency [1] | outcome [3] | outcome [4] | Potency [5] | outcome [20] | Potency [6] | outcome [7] | outcome [8] | Potency [9] | Potency [10] | outcome [11] | outcome [17] | outcome [19] | outcome [13] | Potency [18]

C=C(C)c1cccc(C(C)(C)N=C=O)c1
active: Potency [9] 7.7 µM
inactive: Potency [1] | outcome [2] | outcome [3] | outcome [4] | Potency [5] | Potency [6] | outcome [7] | outcome [8] | Potency [10] | outcome [11] | outcome [12] | outcome [13] | outcome [14] | outcome [16]

Cc1cc(C)c(C(=O)O)c(C)c1
inactive: Potency [1] | outcome [2] | outcome [3] | outcome [4] | Potency [5] | Potency [6] | outcome [7] | outcome [8] | Potency [9] | Potency [10] | outcome [11] | outcome [12] | outcome [13] | outcome [14] | outcome [16] | outcome [15]

OC1(c2ccc(Cl)cc2)CCNCC1
inactive: Potency [1] | outcome [2] | outcome [3] | outcome [4] | Potency [5] | outcome [7] | outcome [8] | Potency [9] | Potency [10] | outcome [11] | outcome [12] | outcome [13] | outcome [14] | outcome [16] | outcome [15]

CCC(C)OC(C)CC (stereo unspecified)
inactive: Potency [1] | outcome [2] | outcome [3] | outcome [4] | Potency [5] | Potency [6] | outcome [7] | outcome [8] | Potency [9] | Potency [10] | outcome [11] | outcome [12] | outcome [13] | outcome [14] | outcome [16]

CSc1cnccn1
inactive: Potency [1] | outcome [2] | outcome [3] | outcome [4] | Potency [5] | outcome [7] | outcome [8] | Potency [10] | outcome [11] | outcome [12] | outcome [13] | outcome [14] | outcome [16] | outcome [15]

COc1cc(/C=C/C(N)=O)cc(OC)c1OC
inactive: Potency [1] | outcome [2] | outcome [3] | outcome [4] | Potency [5] | Potency [6] | outcome [7] | outcome [8] | Potency [9] | Potency [10] | outcome [11] | outcome [12] | outcome [13] | outcome [14] | outcome [15]

C=C(C)[C@@H]1CC=C(C)CC1
inactive: Potency [1] | outcome [2] | outcome [3] | outcome [20] | Potency [6] | outcome [7] | outcome [8] | Potency [9] | Potency [10] | outcome [11] | outcome [13] | outcome [14] | outcome [16] | outcome [15]

COc1ccc2c(c1)c1c3n2CCN(C)C3=NCC1
inactive: Potency [1] | outcome [2] | outcome [3] | outcome [4] | Potency [5] | Potency [6] | outcome [7] | outcome [8] | Potency [10] | outcome [11] | outcome [12] | outcome [13] | outcome [16] | outcome [15]

C=CCSSCCC
inactive: Potency [1] | outcome [2] | outcome [3] | outcome [4] | Potency [5] | Potency [6] | outcome [7] | outcome [8] | Potency [9] | Potency [10] | outcome [11] | outcome [12] | outcome [13] | outcome [14] | outcome [16]

C=Cc1ccc(C(C)(C)C)cc1
inactive: Potency [1] | outcome [2] | outcome [3] | outcome [4] | Potency [5] | Potency [6] | outcome [7] | outcome [8] | Potency [9] | Potency [10] | outcome [11] | outcome [12] | outcome [13] | outcome [14] | outcome [16]

OCCN1CCOCC1
inactive: Potency [1] | outcome [2] | outcome [3] | outcome [4] | Potency [5] | outcome [7] | outcome [8] | Potency [9] | Potency [10] | outcome [11] | outcome [12] | outcome [13] | outcome [14] | outcome [16] | outcome [15]

CC(O)COC(C)(C)C (stereo unspecified)
inactive: Potency [1] | outcome [2] | outcome [3] | outcome [4] | Potency [5] | outcome [7] | outcome [8] | Potency [9] | Potency [10] | outcome [11] | outcome [12] | outcome [13] | outcome [14] | outcome [16]
